The record followed here is PubChem BioAssay.

Several values for one entry are separate records, joined by “and”; a condition that tells them apart may be missing. Equal entries are not always repeated. Activity calls are given as the source filed them.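 The calls were made as follows, unless noted: active = compounds whose cell count with miR-34 switched on is under 0.7 times the count with it off; inactive = the rest.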

Test [1] can be described thus: compounds altering viability of human ES cells (AID 493140; call rule not given here;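 also: cells exposed to compounds for four days before counting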). To be noted: human embryonic stem cell survival screen; stronger effect = higher value.
The nature of test [2]: P. berghei load reduction in hepatocytes – cell-based, HepG2, luciferase luminescence, HepG2 viability, primary screen (AID 624349; in the data active = parasite load remaining mostly below about 12%, no sharp cut-off; inactive = mostly above about 10%;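 also: 100% = mean of DMSO negative control wells on the same plate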). To be noted: P. berghei liver stage in HepG2, luciferase luminescence, concentration not given here; parasite load remaining: stronger effect = lower value; viability: measured here: HepG2 viability without parasites.
Test [3] can be described thus: Wnt pathway potentiators raising nuclear beta-catenin – imaging, WNT3A-conditioned medium, mouse C2C12, NPC library, primary screen (AID 1117326; in the data active = nuclear beta-catenin stimulation mostly above about 4.2%, no sharp cut-off; inactive = mostly below about 10%). To be noted: stronger effect = higher value.
Test [4] is described as follows: stimulators of insulin release from INS-1E, primary screen, cell-based, 5 mM glucose, NPC library (AID 1117329;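 active = compound raises insulin release from rat beta cells at 5 mM glucose, no numeric limit stated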). To be noted: rat INS-1E insulin secretion, at 10 µM, stronger effect = higher value.
The nature of test [5]: growth inhibition of GSK3B-pretreated HCT116 cells – cell-based, CellTiter-Glo, 0.2 to 20 µM (AID 1117336;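 active = compounds lowering colon cancer cell viability after pretreatment blocking the GSK3B kinase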). The settings on record: HCT116 viability after GSK3B inhibitor, at 20 µM, stronger effect = higher value. In general terms: In ATP-based viability assays light output follows the ATP content of the culture.
A short description of test [6]: inhibition of endothelial tube formation, primary screen, imaging, VEGF stimulated, CD31 staining, tube area, NPC library (AID 1117340;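 active = compound that reduces growth-factor-driven endothelial tube area in a mixed cell culture, no cutoff stated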). To be noted: VEGF-stimulated ADSC/ECFC co-culture, at 10 µM, stronger effect = higher value.
Test [7] can be described thus: GLP1 release stimulators, primary, NCI-H716, NPC library (AID 1117341;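 active = compound raises GLP1 secretion from the human gut endocrine cells, with no numeric limit stated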). The settings on record: NCI-H716 cells, at 10 µM, stronger effect = higher value.
Test [8] in a line: HCT116 colon cancer cell growth inhibition, primary screen, CellTiter-Glo luminescence, NPC library (AID 1117342;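 active = compounds that lower survival of HCT116 colon cancer cells in the luminescence readout, no numeric limit stated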). To be noted: at 20 µM (top of the series).
Test [9] can be described thus: reduced SW480 viability measured with CellTiter-Glo, NPC library, primary (AID 1117343;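 active = compounds that lower viability of the colon cancer cells in the luminescence readout, with no numeric limit stated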). The settings on record: CellTiter-Glo luminescence; at 20 µM (top of the series) unless noted.
Test [10] is described as follows: NPC library primary testing for decreased DLD-1 cell viability via CellTiter-Glo (AID 1117346;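 active = compounds that lower survival of DLD-1 colon cancer cells in the luminescence readout, no cutoff given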). To be noted: DLD-1 viability, CellTiter-Glo luminescence; at 20 µM (top of the series).
Test [11] can be described thus: EMT-state selective cytotoxicity in co-culture – imaging, PC-3E GFP, TEM4-18 mCherry, primary screen (AID 1345086;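 active = compounds killing one labelled cell type while sparing the other, by normalised counts and ratio limits, not self-fluorescent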;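 as to all read-outs here: cells exposed to compound for 72 h before imaging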;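 as to red/green cell ratio (normalised): normalised mesenchymal count divided by normalised epithelial count so high means epithelial killing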). To be noted: PC-3E GFP / TEM4-18 mCherry co-culture, imaging cell counts, at 1 µM; for red/green cell ratio (normalised): actives lie on both sides, counts scaled to control wells, 1 = unselective.
Test [12] is described as follows: viability loss with induced miR-34 in A549 – imaging, A549 dox-inducible miR-34, nuclei and caspase counts, primary screen (AID 1347080). To be noted: A549 miR-34 inducible, Hoechst nuclei count, 48 h.
The nature of test [13]: MELAS cybrid and Rieske KO viability enhancers – cell-based, MELAS cybrids, Rieske KO mouse fibroblasts, CellTiter-Glo, primary screen (AID 1508586;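 active = mean z-score across replicates of 1.96 or higher in either the MELAS or the Rieske mutant cell line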;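 also: z relative to plate mean and SD of compound and empty wells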). To be noted: low glucose.
In test [14] the target is NAD(+) hydrolase SARM1 (Homo sapiens) (UniProt Q6SZW1). The test can be described thus: blocking NAD cleavage by SARM1 SAM-TIR – cell lysate, NAD-Glo luminescence (AID 1508614;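 active = compound whose remaining NAD level is above about 45 nM, limit read from the data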;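 also: higher remaining NAD means stronger inhibition of SARM1 NADase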). The settings on record: SAM-TIR HEK293T lysate NADase, at 1 µM, stronger effect = higher value.
[15] abbreviates: measured here: epithelial PC-3E GFP cell survival.
Where [16] appears, read: measured here: mesenchymal TEM4-18 mCherry cell survival.
[17] abbreviates: stronger effect = lower value, cell number ratio, induced over uninduced.
The mark [18] stands for this setting: measured here: relative caspase fold change +Dox/-Dox.
Setting [19] is: measured here: total cells with miR-34 induction, stronger effect = lower value.
[20] abbreviates: measured here: total cells without miR-34 induction.
Where [21] appears, read: MELAS cybrid survival, CellTiter-Glo 48 h, stronger effect = higher value.
Where [22] appears, read: Rieske KO mouse fibroblast survival, CellTiter-Glo 72 h.

NAD(+) hydrolase SARM1 (Homo sapiens), sequence (Q6SZW1 whole entry, looked up): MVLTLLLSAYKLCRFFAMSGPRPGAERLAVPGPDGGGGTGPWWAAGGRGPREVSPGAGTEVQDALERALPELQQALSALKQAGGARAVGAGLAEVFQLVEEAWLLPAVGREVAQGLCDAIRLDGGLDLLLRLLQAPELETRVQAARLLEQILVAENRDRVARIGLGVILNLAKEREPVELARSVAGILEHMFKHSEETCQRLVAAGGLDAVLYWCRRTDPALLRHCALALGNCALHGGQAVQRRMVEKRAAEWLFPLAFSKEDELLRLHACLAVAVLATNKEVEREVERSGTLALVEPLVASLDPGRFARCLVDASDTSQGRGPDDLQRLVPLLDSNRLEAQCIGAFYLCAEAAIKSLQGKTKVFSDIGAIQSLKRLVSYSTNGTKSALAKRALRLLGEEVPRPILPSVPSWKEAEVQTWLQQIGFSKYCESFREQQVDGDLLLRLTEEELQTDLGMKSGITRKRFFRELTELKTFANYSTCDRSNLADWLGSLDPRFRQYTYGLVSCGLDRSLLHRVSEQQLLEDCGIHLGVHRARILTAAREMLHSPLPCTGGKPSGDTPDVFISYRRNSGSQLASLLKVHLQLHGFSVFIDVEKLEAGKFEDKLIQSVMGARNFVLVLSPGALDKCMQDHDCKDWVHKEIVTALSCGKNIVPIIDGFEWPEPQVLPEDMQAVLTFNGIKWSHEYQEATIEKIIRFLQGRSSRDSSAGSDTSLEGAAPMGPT

For the compound `Oc1c(I)cc(Cl)c2cccnc12`, the survival in [1] is 4.42 (inactive). In [2], the parasite load remaining is 11.3% (inactive) and 21.8% (inactive). The viability in [2] was 89.4% and 95.4%. Besides, the nuclear beta-catenin stimulation in test [3] (at 10 µM) was 55.7% (active); in [3] (stimulation, at 2 µM), 6%. Moreover, the insulin secretion stimulation in [4] is -0.1% (inactive). In test [5], the viability decrease was 82% (active). For the same compound, in test [6], the tube area decrease is 110% (active). For the same compound, the GLP1 secretion stimulation in [7] was -5% (inactive). Besides, the inhibition of viability in test [8] is 81.2% (active). In addition, the viability decrease (inhibition) was 127% (active) in [9] and 97.8% (active) in test [10]. Besides, the red/green cell ratio (normalised) in test [11] is 1 (inactive). Moreover, the normalised cell number in test [11] (setting [15]) and in test [11] (setting [16]) was 0.99 each time. For the same compound, the fold change was 1.06 (inactive) and 0.786 (inactive) in test [12] (setting [17]); 0.681 and 1.8 in [12] (setting [18]). In addition, the cell count in [12] (setting [19]) was 5310 and 5470; in test [12] (setting [20]), 5010 and 6960. Besides, the results for the z-score in test [13] (setting [21]) and in test [13] (setting [22]) were 0.113 (inactive) and -0.741, respectively. Moreover, the remaining NAD in test [14] is 10 nM (inactive).

Take `O=C(NCC(O)CO)c1c(I)c(C(=O)NCC(O)CO)c(I)c(N(CCO)C(=O)CO)c1I` (stereo unspecified): in test [1], the survival was 5.33 (inactive). Further, in test [2], the parasite load remaining is 117% (inactive). In addition, the viability in test [2] was found to be 103%. Moreover, the nuclear beta-catenin stimulation is 0.6% (inactive) in [3] (at 10 µM) and 1.1% in test [3] (stimulation, at 2 µM). In test [4], the insulin secretion stimulation is 2.2% (inactive). The viability decrease in test [5] was -0.3% (inactive). In [6], the tube area decrease was -24.3% (inactive). Moreover, the GLP1 secretion stimulation in test [7] is -2.6% (inactive). In addition, in test [8], the inhibition of viability was 50.9% (active). The viability decrease (inhibition) in [9] is 15.5% (inactive); in [10], 27.9% (inactive). For the same compound, the red/green cell ratio (normalised) in test [11] is 0.86 (inactive). The normalised cell number in test [11] (setting [15]) was determined as 1.25; in test [11] (setting [16]) it was 1.07. The fold change is 0.865 (inactive) in test [12] (setting [17]) and 1.27 in [12] (setting [18]). In addition, the cell count in test [12] (setting [19]) came out at 8520; in test [12] (setting [20]) it was 9850. The z-score is -0.49 (inactive) in [13] (setting [21]) and -1.02 in test [13] (setting [22]). The remaining NAD in test [14] was 10 nM (inactive).

Consider `CN1CCC(=C2c3ccccc3CCc3cccnc32)CC1`, for which the nuclear beta-catenin stimulation in test [3] (at 10 µM) is -2.3% (inactive); in test [3] (stimulation, at 2 µM), -0.6%. In addition, in [4], the insulin secretion stimulation is 9.4% (inactive). Besides, the viability decrease in test [5] was -3.7% (inactive). In addition, in test [6], the tube area decrease was 15.1% (inactive). Moreover, the GLP1 secretion stimulation in [7] was 2.5% (inactive). In addition, the inhibition of viability in [8] was -2.7% (inactive). The viability decrease (inhibition) in test [9] was 13.6% (inactive); in test [10], -0.2% (inactive). Besides, the red/green cell ratio (normalised) in test [11] was 0.76 (inactive). The normalised cell number in test [11] (setting [15]) came to 1.26; in [11] (setting [16]), 0.95. Also, the fold change in test [12] (setting [17]) was 0.929 (inactive) and 0.835 (inactive); in test [12] (setting [18]), 0.933 and 0.421 and 1.15. Further, the cell count is 8510 and 8540 and 7120 in [12] (setting [19]); 9160 and 9200 and 8530 in [12] (setting [20]). The z-score was -0.226 (inactive) and -0.309 (inactive) and -0.701 (inactive) in test [13] (setting [21]); -0.00379 and -0.328 and -0.133 in [13] (setting [22]). Further, the remaining NAD in test [14] is 10 nM (inactive).

Regarding `O=C(O)c1cc(-c2ccccc2)nc2ccccc12`, the nuclear beta-catenin stimulation in test [3] (at 10 µM) is 2.1% (inactive); in test [3] (stimulation, at 2 µM) it was 0.6%. Also, in test [4], the insulin secretion stimulation was -1.6% (inactive). The viability decrease in [5] was 5.55% (inactive). Further, in test [6], the tube area decrease is 1.3% (inactive). The GLP1 secretion stimulation in test [7] is 4.2% (inactive). The inhibition of viability in [8] was -8.1% (inactive). Also, the viability decrease (inhibition) was 27.9% (inactive) in test [9] and 8.8% (inactive) in test [10]. Moreover, the red/green cell ratio (normalised) in test [11] was 0.87 (inactive). Further, the results for the normalised cell number in test [11] (setting [15]) and in test [11] (setting [16]) were 0.9 and 0.78, respectively. Further, the fold change in test [12] (setting [17]) was 0.909 (inactive) and 0.965 (inactive); in [12] (setting [18]) it was 0.94 and 1.19. In addition, the cell count in test [12] (setting [19]) is 8690 and 8580; in test [12] (setting [20]), 9560 and 8890. Further, the z-score in test [13] (setting [21]) was -0.261 (inactive); in [13] (setting [22]), -0.139. The remaining NAD in [14] is 10 nM (inactive).

As for `COc1ccc(O)cc1`, the nuclear beta-catenin stimulation in test [3] (at 10 µM) is 1.7% (inactive); in [3] (stimulation, at 2 µM), 0.5%. Also, the insulin secretion stimulation in test [4] was -1.8% (inactive). In addition, the viability decrease in test [5] was 12.9% (inactive). The tube area decrease in test [6] is 18.7% (inactive). For the same compound, the GLP1 secretion stimulation in test [7] is -0.4% (inactive). The inhibition of viability in [8] was -4.9% (inactive). Besides, the viability decrease (inhibition) in test [9] was 88.2% (active); in test [10] it was 27.4% (inactive). Further, the red/green cell ratio (normalised) in test [11] is 1.14 (inactive). Moreover, the normalised cell number in test [11] (setting [15]) came out at 1.04; in [11] (setting [16]) it was 1.18. The fold change is 0.919 (inactive) and 0.917 (inactive) in test [12] (setting [17]); 0.877 and 0.265 in test [12] (setting [18]). Besides, the cell count in test [12] (setting [19]) was 7700 and 8110; in [12] (setting [20]), 8370 and 8840. Further, the z-score was -0.189 (inactive) in test [13] (setting [21]) and -0.254 in test [13] (setting [22]). Also, the remaining NAD in test [14] is 10 nM (inactive).

Broadly, the viability is a read-out of living cells in per cent, often relative to untreated cells.
